The values that follow come from PubChem BioAssay AID602248 (The Scripps Research Institute Molecular Screening Center, 2012).

The structures appear in SMILES notation. In all, about 360,000 compounds went through this assay and about 1,700 (0.47%) were called active. This is one part of a sample in which actives are shown more often than they occur. Rule as the data show it: active = activation above about 15%; inactive = the rest.

The test in a line: counter-screen for M1 agonists: effect in parental CHO-K1 cells (AID 602248).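 Also: untransfected CHO-K1 host cells lacking M1 receptor as counterscreen.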 To be noted: Fluo-8 calcium fluorescence, at 3 µM, hits give high values, scaled to maximal ATP response, vehicle zero.
Take `COc1cccc(C2c3[nH]c4ccccc4c3CCN2Cc2cccc(C)n2)c1` (stereo not drawn): the activation was 1.31% (inactive).
Turning to `CCCc1nc(-c2ccccc2O)n(-c2ccccc2)n1`, the activation was -0.09% (inactive).
Next, `C[C@H](CO)N1C[C@H](C)[C@@H](CN(C)S(=O)(=O)c2ccc(Oc3ccccc3)cc2)OCc2cn(nn2)CCCC1=O`: 0.23% (inactive).
Then `CCOC(=O)C1CCN(Cc2nnc(-c3cccc(Br)c3)o2)CC1`, with 16.3% (active); and `CCN(Cc1nc2ccccc2c(=O)[nH]1)Cc1cc(=O)oc2cc(C)c(C)cc12`, with 2.83% (inactive).
Take `COCCN(C(=O)CCC(=O)Nc1nccs1)C(C(=O)NCCC(C)C)c1ccc(F)cc1` (stereo not drawn): the activation was 0.22% (inactive).
As for `O=C(NCc1cccs1)C(=O)NCC1OCCCN1S(=O)(=O)c1ccc(F)cc1` (stereo not drawn), the activation is -0.04% (inactive).
Then `CCCCC(=O)NNC(=S)NC(=O)C(c1ccccc1)c1ccccc1`, with 86% (active); and `CC(C)(C)NC(=O)CN1CCC(NC(=O)C23CC4CC(CC(C4)C2)C3)CC1`, with 0.73% (inactive).
In the case of `Cc1ccc(S(=O)(=O)Nc2nc(CN3CCOCC3)nc3sc(C)c(C)c23)cc1`, the activation was 0.12% (inactive).
For the molecule `CCCOc1ccc(N2CC(C(=O)Nc3ccccn3)CC2=O)cc1` (stereo not drawn), the activation is -0.06% (inactive).
In the case of `CCOC(=O)N(Cc1ccccc1)C1CC1`, the activation was 0.45% (inactive).
Turning to `COc1ccc(-n2ncc3c2CC(C)(C)CC3NC(=O)CCc2c(C)nn(C)c2C)cc1` (stereo not drawn), the activation was 2.09% (inactive).
Next, `O=C(COC(=O)c1ccc(F)cc1)NCC1COc2ccccc2O1` (stereo not drawn): 1.54% (inactive); `Cc1ccc(Cn2c(C)c(C(=O)NCc3ccccc3C(F)(F)F)sc2=O)cc1`: 0.82% (inactive).
Then `O=C(Oc1ccc2c(c1)CCC2)N1CCOCC1`, with 1.59% (inactive); and `O=C(NCc1ccccc1)C1CCCN(S(=O)(=O)c2cccs2)C1` (stereo not drawn), with 0.58% (inactive); and `COC(=O)c1c(C)c(C)nc(N)c1C#N`, with 0.12% (inactive).
Then `OCC[C@H]1C[C@H](O)[C@@H](O)[C@]2(Cc3ccccc3CO2)O1`, with 0.07% (inactive); and `Cn1c(SCC(=O)N2CCOCC2)nnc1-c1ccc2ncccc2c1`, with 0.63% (inactive).
As for `Cc1ccc(NS(=O)(=O)c2cn(C)c(=O)n(C)c2=O)c(C)c1`, the activation was 0.05% (inactive).
Consider `O=C(CSc1nncn1-c1cccnc1)N1CCOCC1`, for which the activation is 0.39% (inactive).
Regarding `CC1CCCCC12NC(=O)N(CC(=O)OCc1c(F)cccc1Cl)C2=O` (stereo not drawn), the activation was 21.8% (active).
Consider `Cc1ccc(-c2nn(-c3ccccc3)cc2C(=O)NCCCN2CCCC2=O)cc1`, for which the activation was 0.65% (inactive).
In the case of `CCNC(=O)C1(C)CCN(C(=O)c2ccccc2)C1` (stereo not drawn), the activation was -0.33% (inactive).
Next, `Cc1cccc(C)c1NC(=S)N(Cc1cccnc1)Cc1ccccc1Cl`: 19.6% (active); `CC(C)S(=O)(=O)c1csc(NC(=O)Nc2ccc(Cl)cc2)c1Cl`: 16% (active); `CCN(CC)CCCC(C)n1c2nc(=O)[nH]c(=O)c-2nc2cc(Cl)ccc21` (stereo not drawn): 150% (active).
With `CCOC(=O)C1CCN(CCC(=O)Nc2cccc(C)c2)CC1`, the activation was 6.98% (inactive).
Then `CN(C)c1ccc(/C=C2\NC(=S)N(Cc3ccccc3)C2=O)cc1`, with 27.4% (active).
`C=CCSc1nsc(NC(=O)Nc2cccc(C(C)=O)c2)n1`: the activation is 15.8% (active).
For `O=C(/C=C/c1c(Cl)cccc1Cl)NCc1ccccc1`, the activation was 0.05% (inactive).
Turning to `CC(NC(=S)Nc1ccc(S(N)(=O)=O)cc1)c1ccc2c(c1)OCO2` (stereo not drawn), the activation was 0.36% (inactive).
Turning to `O=C(Nc1nnc(C2CC2)s1)c1ccccn1`, the activation was 0.38% (inactive).
Then `O=C(COC(=O)c1cncc(Br)c1)Nc1ccc(S(=O)(=O)N2CCOCC2)cc1`, with 0.85% (inactive).
Next, `CC(=O)c1c(C)[nH]c(C(=O)COC(=O)c2cccc(S(=O)(=O)N(C)c3ccccc3)c2)c1C`: 17.5% (active); `N#CC1(Nc2ccc(-c3ccc(Cl)cc3)cc2)CCCC1`: 0.41% (inactive); `NS(=O)(=O)c1ccc(NC(=O)COC(=O)c2c3c(nc4ccccc24)/C(=C\c2ccc4c(c2)OCO4)CCC3)cc1`: 17.2% (active).
Next, `CC(=O)c1ccc(NC(=O)CSC(=S)N2CCCC2)cc1`: 1.41% (inactive); `O=C(Nc1ccccc1)c1ccc2nsnc2c1`: -0.09% (inactive).
On to `CCSc1nc2sc3c(c2c(=O)[nH]1)CC(C)(C)OC3`, for which the activation is 0.45% (inactive).
On to `Cc1ccc(S(=O)(=O)n2cccc2CO)cc1`, for which the activation was -0.4% (inactive).
Next, `CC(=O)N1CCN(c2ccc(NCc3ccc(C(C)C)cc3)cc2)CC1`: -0.13% (inactive).
Then `CC(=O)Nc1cccc(C(=O)OCC(=O)c2ccc3c(c2)OCO3)c1`, with 3.56% (inactive); and `O=C1CCC(=O)N(O)CCCCCNC(=O)CCC(=O)N(O)CCCCCNC(=O)CCC(=O)N(O)CCCCCN1`, with -0.15% (inactive).
Next, `COc1c(N2CCN(C(=S)Nc3ccccc3F)C(C)C2)c(F)cc2c(=O)c(C(=O)O)cn(C3CC3)c12` (stereo not drawn): 0.37% (inactive).
On to `COc1cc(NC(=O)Nc2ccc(C)cc2)cc([N+](=O)[O-])c1`, for which the activation was 15.6% (active).
`CCOc1ccc(NS(=O)(=O)c2ccc(C(=O)NC3CCN(Cc4ccccc4)CC3)cc2)cc1`: the activation is 15.3% (active).
Then `O=C(NCc1cn2ccsc2n1)Nc1cccc(Cl)c1`, with 0.23% (inactive).
On to `O=C1CCC[C@@H]2CC(N3CCCCC3)C[C@@H]3CCN1[C@H]23` (stereo partly drawn), for which the activation is 0.27% (inactive).
Then `CC(=O)OC1CCC2(C)C(=CCC3C4CC(=O)N(O)C(=O)C4(C)CCC32)C1` (stereo not drawn), with 0.34% (inactive); and `COc1ccc(/C(N)=N/OC(=O)CCCc2ccccc2)cc1`, with -0.55% (inactive); and `O=C(NC1CC1)C1=C[C@H](c2c[nH]c3ccccc23)C[C@H](OCc2ccc(CO)cc2)O1`, with -0.26% (inactive).
Then `Cc1c(Cl)c([N+](=O)[O-])nn1CCCC(=O)NC(C)c1ccccc1` (stereo not drawn), with -0.09% (inactive); and `CCn1c(CNC(=O)c2cc(OC)c(OC)c(OC)c2)cc2cc(C)ccc21`, with 20.6% (active).
Turning to `COc1ccc(S(=O)(=O)NNC(=O)Nc2ccc(C)cc2)c(OC)c1`, the activation is 0.08% (inactive).
With `CC(=O)c1c(C)[nH]c(C(=O)OCC(=O)Nc2c(C)n(C)n(-c3ccccc3)c2=O)c1C`, the activation was 0.66% (inactive).
With `COc1ccc(-c2ccc3c(c2)C2CC3CCN2CCC#N)cc1` (stereo not drawn), the activation is 4.03% (inactive).
For `Cc1c(Cl)cccc1NC(=S)N(Cc1ccccc1)Cc1cccnc1`, the activation is 0.16% (inactive).
Next, `O=C(Cc1ccc(Cl)cc1)NC(=S)Nc1ccccc1O`: 29.2% (active); `CCOC(=O)C1CCN(Cc2ccc(-c3ccccc3)cc2)CC1`: 2.64% (inactive); `CCCCNC(=O)c1nc(C2CCN(S(=O)(=O)c3ccc(F)c(F)c3)CC2)oc1-c1cccc(C(F)(F)F)c1`: 2.76% (inactive).
Take `COC(=O)c1cc(C(=O)OCC(=O)Nc2cc(C)on2)cc([N+](=O)[O-])c1`: the activation is 0.23% (inactive).
